# Source: ChEMBL document CHEMBL4513216, “Probing the Open Global Health Chemical Diversity Library for Multistage-Active Starting Points for Next-Generation Antimalarials” (ACS Infect Dis, 2020)
# Hit rate of the full screen: of about 65,000 compounds, about 2,100 (3.2%) showed an effect of 50% or more. The median lay at about -52%. This is one part of a sample in which strong results are shown more often than they occur.
# System: Plasmodium falciparum
# Assay: Screen against P. falciparum Asexual Blood Stage (ABS), at 5uM
# Format: functional, Dd2
# Settings: tested at 5 uM
row,SMILES,INHIBITION
1,c1cnc(N2CCCC(c3cncc(-n4ccnc4)n3)C2)nc1 (centres undefined),-20.6%
2,CCC(NCc1ccccn1)c1ccccc1OCC(=O)NC (centres undefined),-27.1%
3,CN(Cc1ccco1)[C@@H]1CN(Cc2cnn(C)c2)[C@@H]2CCCO[C@H]12,27.3%
4,CC(C)CCN1C(=O)c2ccc(C(=O)NCCc3c[nH]cn3)cc2C1=O,-19.2%
5,CC(C)Oc1cccc(CN2CCC(C(C)N3CCOCC3)CC2)c1 (centres undefined),55.8%
6,Cc1cc(C(=O)NCc2ccnc(N3CCN(C)CC3)c2)sc1C,-5.05%
7,COc1ccccc1C(=O)N1Cc2cc(C)ccc2OCC1CN(C)C (centres undefined),60.8%
8,O=C(c1cc(-c2ccn(CC3CC3)n2)n2ccccc12)N1CCOCC1,69.5%
9,CC(C)Oc1cccc(CNC(Cc2ccsc2)c2nccs2)c1 (centres undefined),-29.2%
10,CC(C)(C)c1nnnn1CC(=O)N(CCC#N)c1ccccc1,-55.4%
11,COCCN(CCOC)C(=O)c1cnn(C)c1C,-57.9%
12,Cc1c(CN2CC[C@@H](N3CCC(O)CC3)[C@H](O)C2)[nH]c2ccc(F)cc12,-21.9%
13,CSc1ccc(C(CN)N2CCc3sccc3C2)cc1 (centres undefined),9.08%
14,Cc1cnn(CCNCC(O)COc2ccc(F)cc2)c1 (centres undefined),47.3%
15,CN(C)[C@@H]1C[C@@H](CO)N(C(=O)Nc2cccc(F)c2F)C1,-46.8%
16,Cc1noc(C)c1-c1ccnc(C2CCNCC2)c1,-51.7%
17,CN1CCN(C[C@H]2CC[C@@H](Cc3ccc4c(c3)OCO4)O2)CC1,-28.1%
18,COc1cccc(-c2cccc(CN3C[C@H]4CC[C@@H](C3)N(C)C4=O)c2)c1,13.1%
19,COCCN(CC1CCCN(C2Cc3ccccc3C2)C1)C(=O)CSC (centres undefined),1.3%
20,COCc1nc2ncc3c(=O)n(-c4ccccc4OC)ccc3n2n1,-152%
21,Cn1cnc2c(N3CCCC3)nc(C3CCNCC3)cc21,-31.4%
22,O=C1N[C@@H]2CCN(C(=O)C3CCC3)[C@@H]2C(=O)N1c1ccc(F)cc1,32%
23,Cn1ccnc1-c1nc2cc(S(=O)(=O)N3CCCC3)ccc2n1C,-13.2%
24,CCC1(CC)C(=O)NC(=O)N/C1=N/c1cccc(OC)c1,-27.2%
25,Cc1cc(C)c(CNC(=O)NCC2CCCO2)c(=O)[nH]1 (centres undefined),-64.8%
26,CCc1[nH]c2c(CNc3cnccn3)cc(F)cc2c1C,-64.1%
27,COc1ccc(C2CCCN2C(=O)NCCCn2cccn2)cc1 (centres undefined),-90.4%
28,Cn1cc(CN2CCCCC2c2ccc(-c3cccc(Cl)c3)nc2)cn1 (centres undefined),55.3%
29,CC(C)N1CCO[C@@H]2CN(S(=O)(=O)c3cccs3)CC[C@@H]2C1,52.1%
